Source: the supplement of paper PMC10849652
Of roughly 8,800 targets only a part is listed; those with a hit were picked by preference. About 0.5% of all pairs of compound and target were hits. Unmarked numbers belong to inactive results.

Compound: c1ccc([C@@H]2C[C@H]2NC2CCNCC2)cc1
Assay: log2 fold change, soluble protein after heating vs DMSO (PISA); higher = thermal stabilisation; K562 lysate, 10 uM; active = over 0.2 and 3.5 SD of the protein, either way, in both replicates (recomputed)
Summary of the method: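 To prepare the extract, K562 pellets were dounce-homogenised in PBS pH 7.4 with 1 mM MgCl2, giving crude material at 1 mg/mL protein. This was treated with 10 μM compound for 30 min, then heated in aliquots for 3 min over 48°C-58°C before pooling and addition of NP-40 to 0.5% at 4°C. Centrifugation at 21,000xg for 90 min left soluble protein in the supernatant, which TMTpro 16plex LC-MS/MS quantified with equalised channel sums. Results are log-two fold changes in thermal stability compared with solvent controls, from duplicates.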

Chain of UniProt Q96EK7 (Q96EK7 whole entry, looked up): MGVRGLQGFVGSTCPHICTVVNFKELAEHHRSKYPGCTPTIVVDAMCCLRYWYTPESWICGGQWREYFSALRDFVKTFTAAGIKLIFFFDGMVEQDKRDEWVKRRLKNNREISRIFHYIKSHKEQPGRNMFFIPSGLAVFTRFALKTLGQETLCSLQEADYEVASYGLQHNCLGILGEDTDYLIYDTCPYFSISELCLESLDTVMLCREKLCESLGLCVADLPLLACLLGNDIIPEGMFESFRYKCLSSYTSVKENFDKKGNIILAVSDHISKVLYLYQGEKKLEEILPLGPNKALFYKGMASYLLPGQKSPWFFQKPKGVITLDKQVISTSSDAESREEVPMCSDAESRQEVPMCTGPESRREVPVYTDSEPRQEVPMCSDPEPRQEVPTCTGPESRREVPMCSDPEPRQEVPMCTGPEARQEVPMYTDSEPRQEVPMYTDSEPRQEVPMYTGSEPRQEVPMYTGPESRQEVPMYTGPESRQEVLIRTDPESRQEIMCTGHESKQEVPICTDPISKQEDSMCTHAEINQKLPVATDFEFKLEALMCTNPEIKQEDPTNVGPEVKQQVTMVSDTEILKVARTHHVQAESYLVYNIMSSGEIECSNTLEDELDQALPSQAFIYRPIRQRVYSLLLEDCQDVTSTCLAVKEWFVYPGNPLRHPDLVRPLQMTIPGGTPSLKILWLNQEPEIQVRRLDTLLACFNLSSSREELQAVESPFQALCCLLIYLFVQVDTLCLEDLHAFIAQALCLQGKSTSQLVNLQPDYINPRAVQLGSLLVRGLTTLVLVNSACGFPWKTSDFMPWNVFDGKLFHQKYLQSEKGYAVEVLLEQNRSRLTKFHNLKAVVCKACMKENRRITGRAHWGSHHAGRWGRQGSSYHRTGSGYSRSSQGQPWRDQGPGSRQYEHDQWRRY
Chain of UniProt Q9NZJ5 (Q9NZJ5 whole entry, looked up): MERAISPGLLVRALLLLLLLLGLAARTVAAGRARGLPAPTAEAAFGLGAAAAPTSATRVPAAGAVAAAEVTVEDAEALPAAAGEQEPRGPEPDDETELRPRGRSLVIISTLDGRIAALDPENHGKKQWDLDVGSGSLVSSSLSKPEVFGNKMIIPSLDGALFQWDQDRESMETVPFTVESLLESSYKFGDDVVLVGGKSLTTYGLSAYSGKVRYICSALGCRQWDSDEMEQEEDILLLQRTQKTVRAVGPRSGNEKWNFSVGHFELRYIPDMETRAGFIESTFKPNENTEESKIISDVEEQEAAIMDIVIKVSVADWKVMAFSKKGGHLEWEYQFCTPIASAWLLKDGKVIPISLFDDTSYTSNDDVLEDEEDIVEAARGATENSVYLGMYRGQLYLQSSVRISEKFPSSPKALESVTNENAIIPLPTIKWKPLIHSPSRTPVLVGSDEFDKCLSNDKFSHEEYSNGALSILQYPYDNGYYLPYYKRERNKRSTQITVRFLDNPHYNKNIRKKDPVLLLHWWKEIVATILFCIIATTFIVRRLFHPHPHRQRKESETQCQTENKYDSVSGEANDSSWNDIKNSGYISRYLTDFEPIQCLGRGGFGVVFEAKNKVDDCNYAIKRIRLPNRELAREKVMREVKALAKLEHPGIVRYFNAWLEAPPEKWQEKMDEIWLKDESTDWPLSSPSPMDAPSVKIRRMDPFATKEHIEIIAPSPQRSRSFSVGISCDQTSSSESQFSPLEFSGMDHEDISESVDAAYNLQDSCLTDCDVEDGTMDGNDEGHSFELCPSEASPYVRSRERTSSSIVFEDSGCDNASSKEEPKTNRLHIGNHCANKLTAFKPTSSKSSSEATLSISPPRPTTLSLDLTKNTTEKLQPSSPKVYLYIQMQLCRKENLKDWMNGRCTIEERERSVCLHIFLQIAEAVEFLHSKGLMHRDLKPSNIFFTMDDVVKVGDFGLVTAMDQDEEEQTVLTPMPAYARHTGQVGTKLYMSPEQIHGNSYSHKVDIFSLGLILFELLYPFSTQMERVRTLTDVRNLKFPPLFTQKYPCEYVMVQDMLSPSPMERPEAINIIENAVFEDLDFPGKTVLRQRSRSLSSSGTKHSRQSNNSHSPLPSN
Chain of UniProt Q9UKR5 (Q9UKR5 whole entry, looked up): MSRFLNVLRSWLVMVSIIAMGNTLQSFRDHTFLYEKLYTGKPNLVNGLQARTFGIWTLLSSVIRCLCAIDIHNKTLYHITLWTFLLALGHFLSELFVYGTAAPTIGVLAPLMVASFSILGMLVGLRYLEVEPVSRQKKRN
Chain of UniProt Q9NZC3 (Q9NZC3 whole entry, looked up): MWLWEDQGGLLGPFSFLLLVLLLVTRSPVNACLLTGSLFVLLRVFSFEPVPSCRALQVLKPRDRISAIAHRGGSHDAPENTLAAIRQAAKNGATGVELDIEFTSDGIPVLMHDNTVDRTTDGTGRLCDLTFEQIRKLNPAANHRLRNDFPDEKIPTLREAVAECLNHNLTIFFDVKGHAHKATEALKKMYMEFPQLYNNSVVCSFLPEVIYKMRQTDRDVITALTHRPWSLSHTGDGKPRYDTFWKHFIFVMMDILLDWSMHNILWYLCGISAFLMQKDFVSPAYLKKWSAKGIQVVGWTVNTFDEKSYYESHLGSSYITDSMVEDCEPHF
Chain of UniProt P57772 (P57772 whole entry, looked up): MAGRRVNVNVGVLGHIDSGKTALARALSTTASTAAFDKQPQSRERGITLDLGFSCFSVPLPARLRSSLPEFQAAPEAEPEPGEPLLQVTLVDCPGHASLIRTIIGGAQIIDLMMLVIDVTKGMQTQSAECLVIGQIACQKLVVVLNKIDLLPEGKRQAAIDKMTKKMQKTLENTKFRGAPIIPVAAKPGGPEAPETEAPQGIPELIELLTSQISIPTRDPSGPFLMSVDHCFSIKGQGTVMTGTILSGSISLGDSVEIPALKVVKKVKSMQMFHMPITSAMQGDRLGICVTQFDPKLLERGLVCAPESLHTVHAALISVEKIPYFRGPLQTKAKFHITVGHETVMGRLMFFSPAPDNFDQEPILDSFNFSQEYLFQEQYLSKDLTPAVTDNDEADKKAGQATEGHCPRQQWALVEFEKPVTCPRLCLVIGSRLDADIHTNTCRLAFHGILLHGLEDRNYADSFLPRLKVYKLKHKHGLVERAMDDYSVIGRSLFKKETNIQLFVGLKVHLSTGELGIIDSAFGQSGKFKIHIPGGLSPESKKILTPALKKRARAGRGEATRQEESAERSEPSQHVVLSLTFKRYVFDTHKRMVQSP
Chain of UniProt Q08426 (Q08426 whole entry, looked up): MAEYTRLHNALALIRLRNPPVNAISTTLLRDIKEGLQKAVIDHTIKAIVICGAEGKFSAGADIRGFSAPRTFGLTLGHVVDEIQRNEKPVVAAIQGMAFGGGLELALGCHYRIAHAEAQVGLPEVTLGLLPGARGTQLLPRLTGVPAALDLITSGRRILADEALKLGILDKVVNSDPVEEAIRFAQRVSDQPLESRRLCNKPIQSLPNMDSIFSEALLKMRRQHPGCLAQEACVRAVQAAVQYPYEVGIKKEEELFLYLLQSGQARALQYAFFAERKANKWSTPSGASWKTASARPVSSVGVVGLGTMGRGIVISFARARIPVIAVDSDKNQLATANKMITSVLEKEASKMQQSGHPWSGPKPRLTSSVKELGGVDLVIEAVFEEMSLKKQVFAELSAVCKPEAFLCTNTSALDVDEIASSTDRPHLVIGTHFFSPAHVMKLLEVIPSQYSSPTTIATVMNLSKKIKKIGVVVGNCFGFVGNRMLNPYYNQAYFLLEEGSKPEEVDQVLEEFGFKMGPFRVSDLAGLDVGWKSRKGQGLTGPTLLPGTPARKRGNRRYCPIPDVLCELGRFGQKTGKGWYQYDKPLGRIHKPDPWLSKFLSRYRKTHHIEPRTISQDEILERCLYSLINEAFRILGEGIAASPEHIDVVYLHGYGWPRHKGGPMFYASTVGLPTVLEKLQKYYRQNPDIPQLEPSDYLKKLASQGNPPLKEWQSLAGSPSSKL
Chain of UniProt Q9Y6B2 (Q9Y6B2 whole entry, looked up): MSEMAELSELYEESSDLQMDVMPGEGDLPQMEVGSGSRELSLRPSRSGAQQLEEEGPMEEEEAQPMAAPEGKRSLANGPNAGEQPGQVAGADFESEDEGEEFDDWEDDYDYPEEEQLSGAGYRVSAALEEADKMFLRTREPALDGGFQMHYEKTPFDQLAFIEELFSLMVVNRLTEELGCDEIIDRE
Chain of UniProt Q9HCG7 (Q9HCG7 whole entry, looked up): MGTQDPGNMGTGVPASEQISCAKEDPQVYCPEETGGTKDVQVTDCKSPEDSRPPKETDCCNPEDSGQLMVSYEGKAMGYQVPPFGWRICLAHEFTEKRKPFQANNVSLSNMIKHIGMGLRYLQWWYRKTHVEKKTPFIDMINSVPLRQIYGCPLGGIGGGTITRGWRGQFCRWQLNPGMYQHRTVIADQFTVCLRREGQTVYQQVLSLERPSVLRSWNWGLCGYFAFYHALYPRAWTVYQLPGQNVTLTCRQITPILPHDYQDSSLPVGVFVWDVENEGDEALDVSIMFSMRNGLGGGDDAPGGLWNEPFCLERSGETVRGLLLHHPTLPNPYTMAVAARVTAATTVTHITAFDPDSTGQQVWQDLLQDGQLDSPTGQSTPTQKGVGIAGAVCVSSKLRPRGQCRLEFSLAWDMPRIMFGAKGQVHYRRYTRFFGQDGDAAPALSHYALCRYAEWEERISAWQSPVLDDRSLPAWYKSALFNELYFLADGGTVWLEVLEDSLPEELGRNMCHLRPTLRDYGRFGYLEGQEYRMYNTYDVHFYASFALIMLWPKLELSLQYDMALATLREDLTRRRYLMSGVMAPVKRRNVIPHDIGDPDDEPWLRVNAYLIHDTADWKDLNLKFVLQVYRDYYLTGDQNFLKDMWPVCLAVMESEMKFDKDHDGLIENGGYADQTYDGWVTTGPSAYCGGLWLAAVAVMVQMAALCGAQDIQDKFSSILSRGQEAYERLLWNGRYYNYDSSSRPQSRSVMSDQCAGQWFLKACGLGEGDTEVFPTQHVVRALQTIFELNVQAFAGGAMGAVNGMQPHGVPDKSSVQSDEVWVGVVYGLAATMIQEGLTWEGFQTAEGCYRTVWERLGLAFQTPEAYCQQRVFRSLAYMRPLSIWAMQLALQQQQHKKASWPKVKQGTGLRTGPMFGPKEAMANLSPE

Row | Target | log2 fold change
1 | FOXJ2 (UniProt Q9P0K8) | 0.039
2 | FAM76B (UniProt Q5HYJ3) | -0.099
3 | GEMIN4 (UniProt P57678) | 0.041
4 | GAA (UniProt P10253) | -0.024
5 | FTSJ1 isoform 2 (UniProt Q9UET6) | -0.234
6 | FNDC3A (UniProt Q9Y2H6) | -0.136
7 | EVI5L isoform 2 (UniProt Q96CN4) | 0.036
8 | EPB41 isoform 4 (UniProt P11171) | 0.106
9 | EIF2AK3 (UniProt Q9NZJ5) | 0.041
10 | ELAVL4 (UniProt P26378) | 0.095
11 | EIF3I (UniProt Q5TFK1) | 0.059
12 | ESRRB isoform 1 (UniProt O95718) | 0.321
13 | EFCAB14 (UniProt O75071) | 0.013
14 | EPN2 (UniProt I3L356) | -0.235
15 | EPS8L2 (UniProt Q9H6S3) | 0.037
16 | FAM120B (UniProt Q96EK7) | 0.035
17 | EID1 (UniProt Q9Y6B2) | -0.022

Row | Target | log2 fold change
18 | EEFSEC (UniProt P57772) | 0.015
19 | GBA2 (UniProt Q9HCG7) | -0.057
20 | ENO1, A0A2R8YEM5 | -0.21
21 | FAM204A (UniProt Q9H8W3) | -0.035
22 | ERG28 (UniProt Q9UKR5) | 0.277
23 | EHHADH (UniProt Q08426) | 0.031
24 | DST isoform 3 (UniProt Q03001) | 0.586
25 | GDE1 (UniProt Q9NZC3) | 0.394
26 | FAT1 (UniProt Q14517) | -0.092
27 | GART (UniProt C9JZG2) | -0.366
28 | FBXO38 (UniProt Q6PIJ6) | 0.013
29 | EIF3I (UniProt Q13347) | 0.033
30 | GCA (UniProt P28676) | -0.095
31 | FAT2 (UniProt Q9NYQ8) | -0.161
32 | DYRK1A isoform 2 (UniProt Q13627) | -0.339
33 | GC isoform 3 (UniProt P02774) | 0.107
34 | FBXO45 (UniProt P0C2W1) | 0.053
